Out of some 340,000 compounds screened, about 6,400 (1.9%) were called active. Inconclusive results (about 4%) are left out. The call rests on the fitted dose curve; in most records, active means well fitted falling curve with a large enough effect; inconclusive means small, poorly fitted or top-dose-only effect; inactive means no such curve, though single readings can be large or run the other way. The entries come from a sample that favours actives as a whole.
These molecules were tested against ATP-dependent Clp protease proteolytic subunit (Bacillus subtilis (strain 168)) (UniProt P80244) (assay: qHTS Assay for Activators of ClpP). Conditions: purified B. subtilis ClpP, FRET peptide cleavage, 20 min; series mostly up to 57.5 µM; activity change, negative = active: at the top concentration.
Outline: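 ClpP 10 microg/mL final, pH 8 Tris/KCl buffer with BSA, glycerol, Tween-20; compound pinned in; FRET-FV substrate; RT 20 min; Ex320/Em430; ΔFRET vs ADEP 5.8 microM, DMSO, no enzyme.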
Further: the source files actives as falling curves though it sought activators and does not explain the sign; nearly all actives have a fitted effect of over 65% in size.
Potency means the concentration at half of the fitted maximal effect.

ATP-dependent Clp protease proteolytic subunit (Bacillus subtilis (strain 168)), sequence (P80244 whole entry, looked up): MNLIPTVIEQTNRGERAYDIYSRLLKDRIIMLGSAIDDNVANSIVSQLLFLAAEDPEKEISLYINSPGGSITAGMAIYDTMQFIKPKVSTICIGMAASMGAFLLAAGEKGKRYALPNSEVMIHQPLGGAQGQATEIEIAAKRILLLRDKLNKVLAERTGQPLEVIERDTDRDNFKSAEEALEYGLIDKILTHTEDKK

Activity change, negative = active, inactive:
CC(C)(C)c1ccc(S(=O)(=O)NC(=O)C2(C)CCN2C(=O)CC2CC2)cc1 (configuration not stated) -1.69%, COc1ccc(C(C)C)cc1-c1ccc2nncn2c1 -17%, C/C=C/NNC(=O)Cc1ccc(OC)cc1 -0.261%, CC1(C)Cc2ccccc2-c2c[nH]c(=O)n21 -8.9%, CCCCCn1nnnc1-c1nc2cc3ccccc3cc2[nH]c1=O -3.31%, CCOC(=O)[C@]12CCCC=C1N(Cc1ccc3c(c1)OCO3)C(=O)[C@H](CC(=O)NCc1cccs1)C2 -3.13%, O=C(c1ccc2c(=O)n(Cc3ccco3)c(=S)[nH]c2c1)N1CCCC1 -0.0374%, O=C(Nc1cc(-c2nc3ncccc3o2)ccc1Cl)c1ccco1 -16.7%, O=C(Nc1cccc(-c2nc3ncccc3o2)c1)c1ccco1 -19.3%, COc1ccc(C(NC(=O)C2CCN(CCCc3ccccc3)CC2)c2cccs2)cc1 (configuration not stated) 0.0312%, Cc1ccccc1OCc1ccc(-c2nc(C#N)c(N3CCCCC3)o2)o1 3.92%, COc1ccc(OCc2ccc(-c3nc(C#N)c(N4CCN(c5ccccc5)CC4)o3)o2)cc1 -10.7%, CC1CC(C)CN(c2oc(-c3ccc(OCc4ccc(Cl)cc4)cc3)nc2C#N)C1 (configuration not stated) -0.166%, N#Cc1nc(COc2ccc(Cl)cc2)oc1N1CCCC1 -2.25%, CCCCCc1c(-c2ccc(OC)c(OC)c2)ncn1CCc1ccccc1OC -22.3%, O=S(=O)(c1ccc(Br)cc1)c1nnn2c1nc(NC1CCCCCC1)c1sccc12 -4%, CC1CCCN(c2nc3c(S(=O)(=O)c4ccc(C(C)C)cc4)nnn3c3ccsc23)C1 (configuration not stated) -6.42%, C[C@@H]1Cn2cnc(C(=O)Nc3ccc(CNC(=O)OC(C)(C)C)cc3)c2C(=O)N1 -2.12%, CC1CN(C(=O)c2cccc(NS(=O)(=O)c3ccc(Br)cc3)c2)CC(C)O1 (configuration not stated) -1.89%, COc1ccc(COC[C@H](CC(C)C)N2CCN(C(=O)c3cccc(C(F)(F)F)c3)CCC2=O)cc1 -2.62%, COC(=O)C[C@@H]1C=C[C@@H](NC(=O)c2cccnc2)[C@@H](CO)O1 -0.211%, COc1ccc(-c2c(C)nn3c(N4CCC(C(=O)NCCC(C)C)CC4)cc(C)nc23)cc1OC -0.514%, COc1ccc(CCNc2nc(-c3ccc(Cl)cc3)cc(C(F)(F)F)n2)cc1OC -9.59%, CNc1cncc(-c2cccc(C(=O)N3CCOCC3)c2)n1 4.52%, NCCCCC(C(=O)O)N(C(=O)OCc1ccccc1)C(=O)OCc1ccccc1 (configuration not stated) -1.15%, CC(C)(C)OC(=O)N(Cc1ccco1)S(=O)(=O)c1ccccc1Br -0.306%, O=C(C(=O)N1CCC(c2ccccc2)CC1)c1ccccc1 -1.51%, Cc1ccc(C2CCN(C(=S)Nc3cccc(Cl)c3)C2)cc1 (configuration not stated) 1.03%, COC(=O)[C@]12CCCCC=C1N(Cc1ccco1)C(=O)[C@H](CC(=O)NCC1CCCCC1)C2 -3.97%, C[C@H](NC(=O)[C@@H]1CCCN1C(=O)[C@@H]1CCCN1C(=O)c1ccccc1)c1ccccc1 -0.114%, CN(C)c1cccc2ccccc12 4.23%, O=C(Cc1ccccc1)Nc1sc2c(c1C(=O)Nc1ccc(Br)cc1)CCC2 0.382%, CCOc1ccc(NC(=O)c2c(NC(=O)Cc3ccccc3)sc3c2CCCCC3)cc1 -1.14%, CCc1ccc(-c2cc3c(=O)n(CC(=O)NCCCN4CCN(Cc5ccccc5)CC4)nc(C)n3n2)cc1 4.35%, CCN(CC)CCCNC(=O)CCn1nc(-c2ccc(Cl)cc2)ccc1=O -0.753%, S=c1[nH]c(=S)c2n[nH]nc2[nH]1 0.104%, NC(=O)Nc1ccc(/C=C/c2ccnc3ccccc23)cc1 -16.4%, CC(C)C1CC2=C(C(=O)OC(C)(C)O2)C(c2ccc(F)cc2)O1 (configuration not stated) 1.5%

Potency, active:
Cc1ccc(C(=O)NC(=S)NCCN2CCOCC2)cc1 28.2 µM, Cc1nc2ccn(Cc3cccnc3)c(=O)c2cc1C(=O)N1CCN(c2ccccc2F)CC1 25.1 µM, NC(=O)CSC1=Nc2ccccc2C2=NC(CCC(=O)NCc3ccc(F)cc3)C(=O)N12 (configuration not stated) 28.2 µM, COc1ccc(CC(=O)Nc2ccc(-c3nnc(-c4ccccc4)o3)cc2)cc1 7.08 µM, Cc1ccc(-c2ccnc3nc(Sc4ncc(C(F)(F)F)cc4Cl)nn23)cc1 7.08 µM, Cn1c(=O)c2[nH]c(NCC3CCCO3)nc2n(-c2ccccc2)c1=O (configuration not stated) 28.2 µM, CC(C)C(=O)Nc1ccc2oc(=O)ccc2c1 35.5 µM, CC(C)Nc1ccc(-n2nc3ccccc3[n+]2[O-])cc1 28.2 µM, O=C(NCCCN1CCOCC1)c1cnn2c(-c3ccccc3)cc(-c3ccccc3)nc12 15.8 µM

— PubChem BioAssay AID651965 (National Center for Advancing Translational Sciences (NCATS), 2013)
